An excerpt weighted towards active compounds, which were near 4% of everything screened.
C2C12 statin – suppressors of simvastatin-induced myotoxicity in C2C12 myotubes. ATP luminescence, 48 h; scaled: DMSO 0, geranylgeraniol control 100. rescue of ATP level, % at 7.49 µM. 0.78% of 330,000 active. AID 602340;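 active = mean ATP rescue above about 67%, or every replicate alone reaching that limit, limit read from the data, passing the limit was not always enough; inconclusive = no clear call, values can overlap the other calls; inactive = mean under the limit and some replicate under it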;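 note: myotubes were challenged with 10 µM simvastatin during compound exposure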
EBV LMP1 NFkB – reduces LMP1-driven NF-kappaB luciferase signal | LMP1-induced NF-kappaB luciferase reporter cells, luminescence | inhibition, % at 12.5 µM | 0.69% of 350,000 active; in the data active = inhibition above about 41%; inconclusive = no clear call, values can overlap the other calls;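 note: 0% = neutral control wells and 100% = reference inhibitor control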
Wnt bcat act – activates Wnt/beta-catenin signaling in a reporter cell assay. activator, plate reader. activation, % at 9.35 µM. 1.2% of 300,000 active. AID 743398; in the data active = activation above about 30%, passing the limit was not always enough; inconclusive = no clear call, values can overlap the other calls;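 note: 0% = neutral control wells and 100% = positive control wells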
TRPM1 prom inh – reduces MITF-dependent TRPM1 promoter luciferase signal; SK-MEL-5 TRPM1 promoter luciferase, 24 h; inhibition, % at 12.5 µM; 0.83% of 330,000 active;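 active = mean inhibition across replicates of 60% or more, whatever share of single replicates reaches that level; inconclusive = some that reach 60%, reason not given; inactive = mean inhibition across replicates below 60%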
MITF act – increases MITF-driven TRPM1 promoter luciferase signal; SK-MEL-5 TRPM1-promoter luciferase, 24 h; % of positive control, neutral wells = 0; activation, % at 12.5 µM; 0.75% of 300,000 active; AID 588334;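 active = mean activation of at least 80% with every replicate also reaching 80%; inconclusive = mean reaches 80% but some replicate falls short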;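 note: 0% = neutral control wells and 100% = parthenolide positive control wells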
esBAF inh – blocks esBAF chromatin remodeling in mouse ES cells | Bmi1-luciferase knock-in reporter, 24 h; 100% = twice the neutral-well signal | reporter increase, % at 12.5 µM | 2% of 350,000 active | AID 602393; in the data active = activation above about 40%; inconclusive = no clear call, values can overlap the other calls;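 note: 0% = median of the plate's neutral control wells and 100% = double that signal; a rise in the Bmi1 reporter signal indicates esBAF inhibition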
Starred values were filed as active, the others as inactive; ? = inconclusive; . = no result given.

SMILES	C2C12 statin	EBV LMP1 NFkB	Wnt bcat act	TRPM1 prom inh	MITF act	esBAF inh
COc1ccc(C(=O)NC(=S)Nc2ccccc2F)cc1	.	-11.3	34.3*	-40.4	44.6	.
CCSc1ncccc1C(=O)N[C@@H](CCSC)C(=O)OC	.	.	45.3*	.	.	.
Cc1cc(N/N=C/c2ccc([N+](=O)[O-])o2)nc2ccccc12	.	4.3	5.5	15.9	-16.8	.
CC(C)c1ccc(OCC(=O)NNC(=O)c2cnccn2)cc1	.	54.9*	-1.0	4.9	.	.
CCC(=O)N1CCc2cc(Br)cc(S(=O)(=O)CCC(=O)NCCc3ccccc3)c21	-1.2	-0.7	-2.8	2.6	-4.1	1.8
O=C(CSc1n[nH]c(=O)n1C1CC1)c1ccc2c(c1)OCCO2	.	.	38.0*	.	.	.
COc1ccc(C(=O)Nc2cccc(-c3ccc(N4CCOCC4)nn3)c2)cc1OC	-14.0	-11.2	26.3	-91.6	96.0*	19.4
CCOC(=O)[C@]12CCC=C1N(Cc1ccco1)C(=O)[C@H](CC(=O)NCCCOC)C2	.	.	-1.8	.	.	.
COc1ccc2c(C)c(CCC(=O)NCCCN3CCCC3=O)c(=O)oc2c1C	0.7	0.6	0.0	-1.0	1.2	7.7
O=C(c1sc2ccccc2c1Cl)N(Cc1ccco1)C1CCS(=O)(=O)C1 (stereo not drawn)	28.5	-0.6	.	4.2	-2.5	-2.3
O=S(=O)(Nc1cccc2cccnc12)c1ccc(S(=O)(=O)N2CCCC2)cc1	70.4*	-5.9	.	13.5	-14.8	-2.7
O=C(COc1ccc(Cl)cc1)Nc1ncc([N+](=O)[O-])s1	.	19.9	37.8*	-11.7	15.0	.
Cc1cc(C)cc(OCC(=O)O/N=C(\N)c2ccccn2)c1	3.9	-8.5	.	-23.2	25.3	?
FC(F)(F)c1cnc(Sc2nc3nccc(-c4ccc(Cl)cc4)n3n2)c(Cl)c1	63.0	7.7	.	-2.9	3.0	0.3
CN(C)/C=N/C(=S)Nc1ccc(Cl)c(Cl)c1	-110.5	-22.0	9.0	-39.7	41.4	63.1*
Cc1nn(-c2ccccc2)c(C)c1/C=N/Nc1nc2ccccc2[nH]1	-17.6	-38.1	172.8*	-21.4	24.9	-24.7
COc1ccc(C=NNc2nc3ccccc3s2)cc1	3.2	?	-0.8	10.6	-7.6	-55.2
O=c1cc(C2CCCCC2)[nH]c(=O)[nH]1	4.5	51.7*	-0.6	-8.2	13.5	0.7
O=C(Nc1cccnc1N1CCOCC1)c1ccco1	.	-2.6	41.1*	-1.9	1.4	.
Cc1ccccc1CSc1nn2c(=O)c(C)nnc2s1	.	8.0	-0.7	-10.0	8.4	.
CCOC(=O)c1ccccc1NC(=O)CN(c1cccc(OC)c1)S(C)(=O)=O	19.7	-7.2	-6.0	-1.8	5.1	-2.4
Cn1c(=O)c2c(ncn2CC(=O)OCC(=O)NCc2ccc(Cl)cc2)n(C)c1=O	.	1.5	0.4	7.2	-3.1	.
C[C@@H]1CN([C@H](C)CO)C(=O)Cc2cc(NC(=O)Nc3cccc4ccccc34)ccc2O[C@H]1CN(C)S(C)(=O)=O	32.7	.	.	.	.	0.9
O=C(c1ccc(-c2ccccc2Cl)o1)N1CCCCCCC1	-0.5	-51.1	39.7*	-74.9	?	53.9*
O=S(=O)(c1ccccc1)N1CCCCN2[C@H](C1)[C@@H](c1ccc(C#CC3CCCC3)cc1)[C@@H]2CO	-6.6	.	.	.	.	1.4
SMILES	C2C12 statin	EBV LMP1 NFkB	Wnt bcat act	TRPM1 prom inh	MITF act	esBAF inh
CCCCN1C(=O)C(=O)N(CC(=O)N2CCN(c3ccccc3)CC2)C1=O	.	-8.2	1.7	-2.3	2.2	.
Cc1ccc(Cc2c(-c3ccc(F)cc3)nc3cc(C)ccn23)cc1	23.2	-13.8	16.4	.	.	44.2*
Oc1ccc(/C=N/Nc2cccc3cccnc23)c(O)c1	48.2	-15.4	.	-44.9	44.5	78.8*
Cc1ccc(C(=O)Nc2sc3c(c2C(=O)O)CCCCC3)o1	-38.6	8.5	.	-48.3	58.1	10.1
COC(=O)C(CCSC)NC(=O)c1cccc([N+](=O)[O-])c1 (stereo not drawn)	0.4	-17.8	.	15.1	-14.3	-2.4
Cc1cc(N)nc(=O)n1C1CC(O)C(CO)O1 (stereo not drawn)	.	86.7*	-6.0	15.2	-19.9	.
CCN(CC(=O)NCc1ccc(F)cc1)CC(=O)Nc1cc(S(=O)(=O)N(C)C)ccc1C	2.7	43.6*	-3.4	7.8	-6.7	-0.8
O=C(CSc1nc2ccccc2[nH]1)c1ccc2c(c1)OCO2	-4.7	-32.6	54.4*	-71.3	.	9.1

Assay outcomes from PubChem.
